These results are taken from PubChem BioAssay (NCI).

Common to all, as to experiment: NCI-60 one-dose screen, 48 h (100 = growth as untreated, 0 = no growth, -100 = all killed)
The test system of one experiment is NCI-H23 lung. To be noted: 10 µM unless noted.
For the next experiment, the system named is NCI-H322M lung. As to conditions: 10 µM unless noted.
In a further experiment the test system is HOP-62 NSCLC. To be noted: 10 µM unless noted.
In a further experiment the test system is NCI-H460 lung. To be noted: 10 µM unless noted.
The test system of a further experiment is HOP-92 NSCLC. To be noted: 10 µM unless noted.
The next experiment has as its system A549/ATCC NSCLC. As to conditions: 10 µM unless noted.
Another experiment concerns 786-0 renal. To be noted: 10 µM unless noted.
The next experiment has as its system COLO 205 colon. To be noted: 10 µM unless noted.
The subject of the next experiment is NCI-H522 lung. To be noted: 10 µM.

SMILES strings stand for the structures. Compounds without any hit were thinned out: in the full panel of roughly 83,000, 20% have a hit.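 Note: values are percent growth. 100 is the growth of untreated cells, values between 100 and 0 indicate rising inhibition; between -100 and 0 indicates cell death.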 A number with no mark means an inactive call. The source made the active and inactive calls. How the source made its calls: active means growth percent below 10; inactive means the rest.

In the case of `CCN1CCN(c2ccc(Nc3ncc4ccc5ncn(C(C)C)c5c4n3)nc2)CC1`, the growth was -26.1% (active) in the experiment on NCI-H23 lung; 1.51% (active) with NCI-H322M lung; -7.69% (active) with HOP-62 NSCLC; -30.3% (active) in the experiment with NCI-H460 lung; 13.9% in the experiment on HOP-92 NSCLC; 9.87% (active) in the experiment on A549/ATCC NSCLC. The growth in the experiment on 786-0 renal was 9.21% (active); in the experiment with COLO 205 colon, -40.4% (active).
Take `Nc1nc(-c2ccnc(Cl)c2)nn1-c1nc2ccccc2s1`: the growth with NCI-H23 lung is 101%; with NCI-H322M lung it was 100%; in the experiment on HOP-62 NSCLC, 99.5%; with NCI-H460 lung, 107%; with HOP-92 NSCLC, 103%; in the experiment with A549/ATCC NSCLC, 103%. The growth in the experiment with 786-0 renal was 109%; with COLO 205 colon, 116%.
As to `COc1cc(Cn2cc(F)c(=O)[nH]c2=O)cc(OC)c1`, the growth in the experiment with NCI-H23 lung is 103% [50 µM]; in the experiment with NCI-H322M lung it was 99% [50 µM]; in the experiment with HOP-62 NSCLC, 88.2% [50 µM]; in the experiment on NCI-H460 lung it was 103% [50 µM]; with HOP-92 NSCLC, 101% [50 µM]; in the experiment on A549/ATCC NSCLC, 102% [50 µM]. The values for the growth with 786-0 renal and with COLO 205 colon were 97.5% [50 µM] and 117% [50 µM], respectively.
For `O=c1[nH]c(=O)n(Cc2ccc(F)cc2)cc1F`, the growth was 105% [50 µM] in the experiment with NCI-H23 lung; 107% [50 µM] in the experiment on NCI-H322M lung; 109% [50 µM] in the experiment with HOP-62 NSCLC; 108% [50 µM] in the experiment with NCI-H460 lung; 108% [50 µM] in the experiment on HOP-92 NSCLC; 96% [50 µM] with A549/ATCC NSCLC. In addition, the growth in the experiment with 786-0 renal was 105% [50 µM]; in the experiment with COLO 205 colon, 115% [50 µM].
Take `Cc1ccccc1-c1cc(-c2ccc(Br)s2)[nH]c(=O)c1C#N`: the growth in the experiment with NCI-H23 lung was 96.8%; with NCI-H322M lung, 97.9%; in the experiment on HOP-62 NSCLC, 104%; in the experiment on NCI-H460 lung it was 106%; with NCI-H522 lung it was 93.4%; in the experiment on A549/ATCC NSCLC, 107%. For the same compound, the growth in the experiment with 786-0 renal is 97.6%.
With `Oc1ccc(Cl)cc1CNc1nc2ccccc2[nH]1`, the growth in the experiment with NCI-H23 lung was 65.2%; with NCI-H322M lung, 101%; with HOP-62 NSCLC it was 82.7%; in the experiment with NCI-H460 lung, -33.9% (active); in the experiment on NCI-H522 lung it was 62%; in the experiment on A549/ATCC NSCLC it was -14.1% (active). Also, the results for the growth in the experiment with 786-0 renal and in the experiment with COLO 205 colon were 60.7% and 65.1%, respectively.
As for `COc1ccc(OC2=CC(=O)c3ccc(C)nc3C2=O)cc1`, the growth was 65.7% in the experiment with NCI-H23 lung; 102% with NCI-H322M lung; 89.1% in the experiment with HOP-62 NSCLC; 86.1% with NCI-H460 lung; 55.2% in the experiment with NCI-H522 lung; 96.4% with A549/ATCC NSCLC. Moreover, the growth in the experiment with 786-0 renal was 109%.
Consider `COc1ccc(/C=C2\Oc3cc(C)c(Cl)cc3C2=O)cc1OC`, for which the growth in the experiment with NCI-H23 lung was 103%; with NCI-H322M lung it was 107%; with HOP-62 NSCLC it was 111%; in the experiment with NCI-H460 lung, 103%; in the experiment on NCI-H522 lung it was 82.7%; with A549/ATCC NSCLC, 98.3%. For the same compound, the growth in the experiment on 786-0 renal was 95.7%.
As for `CC1CCCCN1S(=O)(=O)c1ccc(CN=C=S)cc1` (configuration not stated), the growth in the experiment on NCI-H23 lung was 97.1%; in the experiment with NCI-H322M lung, 96.6%; in the experiment with HOP-62 NSCLC, 108%; with NCI-H460 lung it was 88.4%; with HOP-92 NSCLC, 60.8%; in the experiment on A549/ATCC NSCLC, 102%. Also, the figures for the growth with 786-0 renal and in the experiment with COLO 205 colon were 55.9% and 52.8%, respectively.
For the compound `O=C(CC(O)c1ccccc1)Nc1ccccn1` (configuration not stated), the growth in the experiment on NCI-H23 lung was 98.6%; in the experiment with NCI-H322M lung it was 93.3%; in the experiment on HOP-62 NSCLC, 103%; in the experiment with NCI-H460 lung it was 112%; in the experiment with NCI-H522 lung, 96%; in the experiment with A549/ATCC NSCLC, 95.8%. Besides, the growth in the experiment on 786-0 renal was 102%.
`CCCCCCCCCCCCCCn1c2ccccc2c2c3c(c4c5cc(OC)ccc5oc4c21)C(=O)NC3=O`: the growth is 103% in the experiment with NCI-H23 lung; 106% in the experiment with NCI-H322M lung; 117% in the experiment with HOP-62 NSCLC; 100% with NCI-H460 lung; 98% in the experiment with NCI-H522 lung; 103% in the experiment with A549/ATCC NSCLC. Besides, the growth in the experiment with 786-0 renal is 103%.
On to `c1ccc2cc(-c3n(Cc4ccc5ccccc5n4)c4ccccc4[n+]3Cc3ccc4ccccc4n3)ccc2c1`, for which the growth is -16.5% (active) with NCI-H23 lung; 7.73% (active) in the experiment on NCI-H322M lung; -7% (active) with HOP-62 NSCLC; -57.3% (active) in the experiment with NCI-H460 lung; -31.6% (active) in the experiment on HOP-92 NSCLC; 6.23% (active) in the experiment on A549/ATCC NSCLC. Moreover, the growth is 5.11% (active) in the experiment with 786-0 renal and -66.7% (active) in the experiment on COLO 205 colon.
`COc1ccc(S(=O)(=O)ON=C2C=C(C)C(=O)C(C)=C2)cc1`: the growth with NCI-H23 lung is 98.2%; with NCI-H322M lung it was 103%; with HOP-62 NSCLC, 106%; with NCI-H460 lung, 106%; with HOP-92 NSCLC, 59.4%; with A549/ATCC NSCLC, 105%. The growth with 786-0 renal is 93.1%; with COLO 205 colon it was 89.2%.
As for `COc1ccc(Sc2ccc3[nH]c(=O)nc(N)c3c2)cc1`, the growth is 101% with NCI-H23 lung; 96.4% with NCI-H322M lung; 108% in the experiment on HOP-62 NSCLC; 106% in the experiment on NCI-H460 lung; 100% with NCI-H522 lung; 80.3% in the experiment on A549/ATCC NSCLC. Moreover, the growth is 104% with 786-0 renal and 106% with COLO 205 colon.
